Holding throughout (assay): DAPPL (digital affinity profiling via proximity ligation, sequencing); 10 mM Tris-HCl pH 7.5, 50 mM NaCl, 1 mM DTT, 4% glycerol, room temperature, 30 min; GST-TFs on glutathione beads, 16-mer random dsDNA library, 0.1% formaldehyde crosslink after washing; high values mean tight binding
The target in assay [1] is T1, FEV (Homo sapiens, UniProt Q99581 1-238).
T1 sequence: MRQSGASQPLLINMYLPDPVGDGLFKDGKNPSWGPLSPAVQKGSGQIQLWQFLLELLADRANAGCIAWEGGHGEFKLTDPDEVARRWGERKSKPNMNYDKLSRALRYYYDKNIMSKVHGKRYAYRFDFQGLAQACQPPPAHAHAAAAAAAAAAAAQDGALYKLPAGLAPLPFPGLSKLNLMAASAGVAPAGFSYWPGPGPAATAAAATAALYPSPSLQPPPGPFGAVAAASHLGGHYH
As to conditions: protein: recombinant; tags: N-terminal GST; dsDNA, one strand shown. A digest of the protocol: (§1)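 After expression in yeast as GST fusions, human transcription factors were bound to glutathione beads, DNA-barcoded and mixed with a tag-only sample. The pools were incubated with 200 nmole of a 16-mer random double-stranded DNA library in Tris/NaCl/DTT/glycerol buffer (30 min, room temperature), washed and crosslinked with 0.1% formaldehyde. Proximity ligation with BsaI/T4 ligase ran for 1 h at 37 °C, before PCR amplification and sequencing on an Illumina NextSeq500. Binding signal is a hexamer's read frequency for a factor divided by its frequency for the tag-only sample.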

The target of assay [2] is ETV5 (Homo sapiens, UniProt P41161 1-510). As to conditions: protein: recombinant; tags: N-terminal GST; dsDNA, one strand shown. A digest of the protocol: as §1
ETV5, sequence (P41161 whole entry): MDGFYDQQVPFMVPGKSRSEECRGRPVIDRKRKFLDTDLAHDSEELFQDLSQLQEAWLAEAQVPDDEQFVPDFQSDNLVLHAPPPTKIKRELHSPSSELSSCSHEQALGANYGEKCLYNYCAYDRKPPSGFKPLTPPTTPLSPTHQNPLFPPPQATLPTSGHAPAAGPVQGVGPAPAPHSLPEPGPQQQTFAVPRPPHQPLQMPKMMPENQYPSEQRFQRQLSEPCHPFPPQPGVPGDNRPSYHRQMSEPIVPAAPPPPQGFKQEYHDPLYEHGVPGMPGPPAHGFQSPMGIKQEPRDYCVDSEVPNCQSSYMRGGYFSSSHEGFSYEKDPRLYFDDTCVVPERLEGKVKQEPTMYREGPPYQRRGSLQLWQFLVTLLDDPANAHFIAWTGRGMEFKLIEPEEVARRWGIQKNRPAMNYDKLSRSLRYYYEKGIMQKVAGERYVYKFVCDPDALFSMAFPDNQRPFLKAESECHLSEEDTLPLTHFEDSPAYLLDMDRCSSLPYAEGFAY
The target of assay [3] is HSF1 (Homo sapiens, UniProt Q00613 1-529). The note with it: protein: recombinant; tags: N-terminal GST; chain copies: 3; dsDNA, one strand shown. A digest of the protocol: as §1
HSF1, sequence (Q00613 whole entry): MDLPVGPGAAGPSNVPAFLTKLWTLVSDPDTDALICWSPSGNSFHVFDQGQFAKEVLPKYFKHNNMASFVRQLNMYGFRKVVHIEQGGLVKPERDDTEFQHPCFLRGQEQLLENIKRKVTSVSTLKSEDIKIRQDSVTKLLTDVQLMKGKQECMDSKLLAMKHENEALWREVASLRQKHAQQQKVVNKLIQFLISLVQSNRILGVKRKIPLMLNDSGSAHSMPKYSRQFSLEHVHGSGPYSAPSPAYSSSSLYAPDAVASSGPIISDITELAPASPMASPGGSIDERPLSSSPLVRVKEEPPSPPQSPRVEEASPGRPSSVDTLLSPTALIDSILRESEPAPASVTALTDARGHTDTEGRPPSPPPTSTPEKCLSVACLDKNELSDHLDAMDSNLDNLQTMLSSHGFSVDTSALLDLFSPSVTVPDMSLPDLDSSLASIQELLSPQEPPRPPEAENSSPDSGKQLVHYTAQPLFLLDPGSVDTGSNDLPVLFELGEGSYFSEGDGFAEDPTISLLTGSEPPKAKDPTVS
Assay [4] deals with T2, SPIC (Homo sapiens, UniProt Q8N5J4 1-248).
T2 sequence: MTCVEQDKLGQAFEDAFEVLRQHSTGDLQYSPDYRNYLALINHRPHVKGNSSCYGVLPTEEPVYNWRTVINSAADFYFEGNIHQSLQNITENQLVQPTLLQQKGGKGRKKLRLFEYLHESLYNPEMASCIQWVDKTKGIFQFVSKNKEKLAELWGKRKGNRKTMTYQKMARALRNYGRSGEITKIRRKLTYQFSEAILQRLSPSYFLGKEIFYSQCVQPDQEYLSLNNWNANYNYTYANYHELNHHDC
The note with it: protein: recombinant; tags: N-terminal GST; dsDNA, one strand shown. A digest of the protocol:
as §1

In assay [5] the target is ELF4 (Homo sapiens, UniProt Q99607 1-663). The note with it: protein: recombinant; tags: N-terminal GST; dsDNA, one strand shown. A digest of the protocol:
as §1

Assay [6] has as its target T3, ELK4 (Homo sapiens, UniProt P28324-2 1-405).
T3 sequence: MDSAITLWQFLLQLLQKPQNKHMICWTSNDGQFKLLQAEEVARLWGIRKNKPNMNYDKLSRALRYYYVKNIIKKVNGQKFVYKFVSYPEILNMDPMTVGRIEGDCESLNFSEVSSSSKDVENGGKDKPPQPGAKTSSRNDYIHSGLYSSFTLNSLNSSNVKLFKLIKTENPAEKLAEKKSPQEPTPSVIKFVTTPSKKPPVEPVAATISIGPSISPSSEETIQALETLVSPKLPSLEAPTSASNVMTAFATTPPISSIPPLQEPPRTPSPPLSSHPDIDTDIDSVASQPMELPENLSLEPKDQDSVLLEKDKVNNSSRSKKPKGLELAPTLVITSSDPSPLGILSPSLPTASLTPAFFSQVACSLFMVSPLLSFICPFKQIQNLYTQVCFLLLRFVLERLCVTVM
As to conditions: protein: recombinant; tags: N-terminal GST; dsDNA, one strand shown. A digest of the protocol:
as §1

Assay [7] deals with T4, ETV2 (Homo sapiens, UniProt O00321 1-342).
T4 sequence: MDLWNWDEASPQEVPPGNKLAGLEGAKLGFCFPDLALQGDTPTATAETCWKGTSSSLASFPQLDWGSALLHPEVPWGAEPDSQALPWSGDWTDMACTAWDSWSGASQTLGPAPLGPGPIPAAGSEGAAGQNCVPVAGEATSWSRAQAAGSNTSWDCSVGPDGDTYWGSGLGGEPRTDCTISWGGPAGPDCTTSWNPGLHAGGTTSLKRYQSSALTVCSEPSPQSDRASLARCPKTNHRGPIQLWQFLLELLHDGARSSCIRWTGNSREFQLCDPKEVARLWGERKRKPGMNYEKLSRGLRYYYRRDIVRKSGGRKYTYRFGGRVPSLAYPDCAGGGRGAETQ
The note with it: protein: recombinant; tags: N-terminal GST; dsDNA, one strand shown. A digest of the protocol:
as §1

In assay [8] the target is T5, ELF3 (Homo sapiens, UniProt P78545 1-371).
T5 sequence: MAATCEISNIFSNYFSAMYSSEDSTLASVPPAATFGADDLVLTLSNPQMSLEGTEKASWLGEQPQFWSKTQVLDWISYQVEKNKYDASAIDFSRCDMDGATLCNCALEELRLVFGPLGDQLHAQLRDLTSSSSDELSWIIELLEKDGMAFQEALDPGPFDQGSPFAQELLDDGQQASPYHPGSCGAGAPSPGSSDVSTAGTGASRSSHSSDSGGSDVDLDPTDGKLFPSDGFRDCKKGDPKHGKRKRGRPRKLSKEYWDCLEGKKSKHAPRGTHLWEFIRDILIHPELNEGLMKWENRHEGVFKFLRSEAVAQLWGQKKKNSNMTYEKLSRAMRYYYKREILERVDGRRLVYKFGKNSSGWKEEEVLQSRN
The note with it: protein: recombinant; tags: N-terminal GST; dsDNA, one strand shown. The essentials: as §1

Assay [9] concerns the target CRX (Homo sapiens, UniProt O43186 1-299). As to conditions: protein: recombinant; tags: N-terminal GST; dsDNA, one strand shown. A digest of the protocol: as §1
In assay [10] the target is ETV1 (Homo sapiens, UniProt P50549 1-477). The note with it: protein: recombinant; tags: N-terminal GST; dsDNA, one strand shown. A digest of the protocol: as §1
ETV1, sequence (P50549 whole entry): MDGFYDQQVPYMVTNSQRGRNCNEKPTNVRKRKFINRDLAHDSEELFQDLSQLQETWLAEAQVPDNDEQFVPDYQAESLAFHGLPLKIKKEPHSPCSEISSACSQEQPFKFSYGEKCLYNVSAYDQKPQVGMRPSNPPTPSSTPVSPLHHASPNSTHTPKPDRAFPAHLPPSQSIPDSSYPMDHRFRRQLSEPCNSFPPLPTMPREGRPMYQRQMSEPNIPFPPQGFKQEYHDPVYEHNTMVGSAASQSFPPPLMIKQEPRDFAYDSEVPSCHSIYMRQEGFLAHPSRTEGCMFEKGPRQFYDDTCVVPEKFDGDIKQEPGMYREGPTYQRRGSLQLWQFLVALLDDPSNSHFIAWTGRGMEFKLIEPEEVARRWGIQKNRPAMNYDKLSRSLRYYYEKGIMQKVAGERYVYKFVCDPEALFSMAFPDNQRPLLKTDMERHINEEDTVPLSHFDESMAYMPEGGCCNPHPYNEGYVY
In assay [11] the target is T6, ERF (Homo sapiens, UniProt P50548 1-548).
T6 sequence: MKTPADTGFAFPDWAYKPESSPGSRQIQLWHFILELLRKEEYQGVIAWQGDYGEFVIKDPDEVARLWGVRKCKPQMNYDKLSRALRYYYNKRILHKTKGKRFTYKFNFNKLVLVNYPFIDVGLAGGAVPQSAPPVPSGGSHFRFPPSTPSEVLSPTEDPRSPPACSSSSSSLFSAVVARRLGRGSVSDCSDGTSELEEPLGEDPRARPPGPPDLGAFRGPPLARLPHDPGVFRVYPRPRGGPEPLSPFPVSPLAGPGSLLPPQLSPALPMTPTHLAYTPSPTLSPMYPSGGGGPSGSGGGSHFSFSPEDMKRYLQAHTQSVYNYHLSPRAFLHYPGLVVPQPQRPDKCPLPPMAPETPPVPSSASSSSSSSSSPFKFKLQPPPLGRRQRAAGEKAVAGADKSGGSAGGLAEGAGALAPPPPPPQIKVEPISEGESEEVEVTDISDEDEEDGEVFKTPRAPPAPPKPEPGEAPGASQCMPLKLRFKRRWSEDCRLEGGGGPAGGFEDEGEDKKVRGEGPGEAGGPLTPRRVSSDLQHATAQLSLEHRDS
The note with it: protein: recombinant; tags: N-terminal GST; dsDNA, one strand shown. A digest of the protocol: as §1

Assay [12] addresses T7, ETV3L (Homo sapiens, UniProt Q6ZN32 1-361).
T7 sequence: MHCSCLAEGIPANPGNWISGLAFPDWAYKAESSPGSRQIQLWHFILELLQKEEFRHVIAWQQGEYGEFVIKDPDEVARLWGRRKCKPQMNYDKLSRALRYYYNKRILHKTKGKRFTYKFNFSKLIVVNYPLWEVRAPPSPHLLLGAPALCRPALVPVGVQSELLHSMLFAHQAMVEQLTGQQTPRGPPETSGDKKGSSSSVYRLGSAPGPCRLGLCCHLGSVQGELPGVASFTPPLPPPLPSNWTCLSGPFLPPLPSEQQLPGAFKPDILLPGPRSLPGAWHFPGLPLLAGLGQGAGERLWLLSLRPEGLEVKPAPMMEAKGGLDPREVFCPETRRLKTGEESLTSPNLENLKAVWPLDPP
The note with it: protein: recombinant; tags: N-terminal GST; dsDNA, one strand shown. A digest of the protocol:
as §1

Assay [13] addresses T8, ETS2 (Homo sapiens, UniProt P15036 1-469).
T8 sequence: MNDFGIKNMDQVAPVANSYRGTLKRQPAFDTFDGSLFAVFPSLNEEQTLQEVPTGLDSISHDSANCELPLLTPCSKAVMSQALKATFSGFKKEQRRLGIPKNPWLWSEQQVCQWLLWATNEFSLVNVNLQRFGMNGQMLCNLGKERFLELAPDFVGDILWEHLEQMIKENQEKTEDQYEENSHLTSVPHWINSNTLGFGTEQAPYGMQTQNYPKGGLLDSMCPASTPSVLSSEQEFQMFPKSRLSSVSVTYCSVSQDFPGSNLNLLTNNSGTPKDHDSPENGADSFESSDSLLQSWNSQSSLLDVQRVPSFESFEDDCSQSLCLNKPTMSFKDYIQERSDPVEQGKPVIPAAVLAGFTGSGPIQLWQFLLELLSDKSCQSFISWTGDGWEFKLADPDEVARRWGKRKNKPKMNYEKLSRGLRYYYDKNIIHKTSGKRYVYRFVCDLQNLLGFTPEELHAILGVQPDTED
As to conditions: protein: recombinant; tags: N-terminal GST; dsDNA, one strand shown. The essentials:
as §1

Assay [14] concerns the target T9, SPDEF (Homo sapiens, UniProt O95238 1-335).
T9 sequence: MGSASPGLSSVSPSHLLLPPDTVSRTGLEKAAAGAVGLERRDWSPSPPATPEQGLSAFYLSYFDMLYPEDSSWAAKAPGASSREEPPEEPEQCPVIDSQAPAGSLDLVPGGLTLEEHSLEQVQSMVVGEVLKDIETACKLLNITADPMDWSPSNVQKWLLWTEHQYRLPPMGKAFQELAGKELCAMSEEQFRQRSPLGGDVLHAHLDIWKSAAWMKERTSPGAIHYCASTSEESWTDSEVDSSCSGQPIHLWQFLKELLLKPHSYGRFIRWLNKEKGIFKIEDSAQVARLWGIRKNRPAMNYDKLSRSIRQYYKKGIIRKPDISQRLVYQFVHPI
The note with it: protein: recombinant; tags: N-terminal GST; dsDNA, one strand shown. A digest of the protocol: as §1

Assay [15] concerns the target T10, ETV7 (Homo sapiens, UniProt Q9Y603 1-341).
T10 sequence: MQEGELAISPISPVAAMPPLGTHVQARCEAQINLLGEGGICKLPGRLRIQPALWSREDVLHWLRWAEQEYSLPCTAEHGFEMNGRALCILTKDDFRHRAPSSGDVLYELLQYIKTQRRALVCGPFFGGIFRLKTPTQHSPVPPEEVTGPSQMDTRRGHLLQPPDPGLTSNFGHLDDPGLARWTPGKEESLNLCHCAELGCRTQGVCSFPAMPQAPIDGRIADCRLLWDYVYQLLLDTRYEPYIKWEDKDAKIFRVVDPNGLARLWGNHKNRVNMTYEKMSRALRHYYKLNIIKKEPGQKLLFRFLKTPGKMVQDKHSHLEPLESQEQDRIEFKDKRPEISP
The note with it: protein: recombinant; tags: N-terminal GST; dsDNA, one strand shown. A digest of the protocol:
as §1

Assay [16] concerns the target T11, ELF5 (Homo sapiens, UniProt Q9UKW6-2 1-255).
T11 sequence: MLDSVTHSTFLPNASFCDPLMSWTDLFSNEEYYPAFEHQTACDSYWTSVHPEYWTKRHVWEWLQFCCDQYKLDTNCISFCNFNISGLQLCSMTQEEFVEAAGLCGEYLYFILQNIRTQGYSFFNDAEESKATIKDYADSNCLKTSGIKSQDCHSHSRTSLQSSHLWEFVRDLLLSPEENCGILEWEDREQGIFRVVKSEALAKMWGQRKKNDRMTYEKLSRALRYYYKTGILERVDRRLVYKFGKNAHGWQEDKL
As to conditions: protein: recombinant; tags: N-terminal GST; dsDNA, one strand shown. The essentials: as §1

In assay [17] the target is T12, ETV3 (Homo sapiens, UniProt P41162-2 1-143).
T12 sequence: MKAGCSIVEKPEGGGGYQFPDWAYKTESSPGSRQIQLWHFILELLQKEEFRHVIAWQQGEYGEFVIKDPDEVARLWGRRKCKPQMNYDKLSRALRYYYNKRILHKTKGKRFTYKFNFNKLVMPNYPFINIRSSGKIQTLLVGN
As to conditions: protein: recombinant; tags: N-terminal GST; dsDNA, one strand shown. The essentials: as §1

For assay [18], the target named is ETV6 (Homo sapiens, UniProt P41212 1-452). As to conditions: protein: recombinant; tags: N-terminal GST; dsDNA, one strand shown. The essentials:
as §1

CRX, sequence (O43186 whole entry): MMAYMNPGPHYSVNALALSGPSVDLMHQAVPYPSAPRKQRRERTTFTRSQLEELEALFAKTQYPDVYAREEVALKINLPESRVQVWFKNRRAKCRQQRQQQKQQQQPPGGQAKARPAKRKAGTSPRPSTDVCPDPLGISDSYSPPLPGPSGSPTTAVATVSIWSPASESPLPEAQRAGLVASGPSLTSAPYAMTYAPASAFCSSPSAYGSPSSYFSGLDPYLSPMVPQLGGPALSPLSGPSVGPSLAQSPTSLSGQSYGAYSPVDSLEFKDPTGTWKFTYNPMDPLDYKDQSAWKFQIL
ETV6, sequence (P41212 whole entry): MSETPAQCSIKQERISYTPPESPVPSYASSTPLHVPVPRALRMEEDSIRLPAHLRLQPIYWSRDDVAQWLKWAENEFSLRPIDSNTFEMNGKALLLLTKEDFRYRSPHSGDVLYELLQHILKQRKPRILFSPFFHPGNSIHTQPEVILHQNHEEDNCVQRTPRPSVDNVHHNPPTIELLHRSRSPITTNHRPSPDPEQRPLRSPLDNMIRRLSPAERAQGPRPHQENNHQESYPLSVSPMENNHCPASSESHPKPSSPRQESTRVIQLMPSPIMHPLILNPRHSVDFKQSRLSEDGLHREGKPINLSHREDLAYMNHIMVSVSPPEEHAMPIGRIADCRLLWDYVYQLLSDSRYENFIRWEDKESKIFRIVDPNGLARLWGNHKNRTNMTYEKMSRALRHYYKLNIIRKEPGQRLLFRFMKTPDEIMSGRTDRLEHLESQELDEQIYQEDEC
ELF4, sequence (Q99607 whole entry): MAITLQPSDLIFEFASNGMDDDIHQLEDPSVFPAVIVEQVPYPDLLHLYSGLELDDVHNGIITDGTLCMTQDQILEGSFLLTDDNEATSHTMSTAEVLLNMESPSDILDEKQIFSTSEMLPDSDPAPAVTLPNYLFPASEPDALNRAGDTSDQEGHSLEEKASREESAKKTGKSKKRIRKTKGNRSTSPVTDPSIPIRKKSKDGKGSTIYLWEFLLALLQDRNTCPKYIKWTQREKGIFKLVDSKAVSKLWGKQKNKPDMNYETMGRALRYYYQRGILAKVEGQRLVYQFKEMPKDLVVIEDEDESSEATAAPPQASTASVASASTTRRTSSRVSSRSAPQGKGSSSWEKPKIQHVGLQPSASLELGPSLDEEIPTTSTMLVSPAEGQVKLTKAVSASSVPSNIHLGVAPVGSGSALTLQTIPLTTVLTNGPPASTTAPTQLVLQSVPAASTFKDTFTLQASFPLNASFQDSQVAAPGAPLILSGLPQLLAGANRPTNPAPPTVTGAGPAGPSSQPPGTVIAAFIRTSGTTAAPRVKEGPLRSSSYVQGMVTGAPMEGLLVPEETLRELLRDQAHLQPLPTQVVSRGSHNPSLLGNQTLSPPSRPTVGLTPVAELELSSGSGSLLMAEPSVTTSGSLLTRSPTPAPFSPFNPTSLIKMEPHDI

For the sequence TTACCC, the binding signal in assay [1] was 1.36 fold enrichment (6-mer frequency, TF over GST control); in assay [2], 1.36 fold enrichment (6-mer frequency, TF over GST control); in assay [3] it was 1.43 fold enrichment (6-mer frequency, TF over GST control); in assay [4] it was 1.4 fold enrichment (6-mer frequency, TF over GST control); in assay [5], 1.48 fold enrichment (6-mer frequency, TF over GST control); in [6], 1.38 fold enrichment (6-mer frequency, TF over GST control). For the same sequence, the binding signal in assay [7] was 1.56 fold enrichment (6-mer frequency, TF over GST control); in assay [8] it was 1.14 fold enrichment (6-mer frequency, TF over GST control); in assay [9], 1.95 fold enrichment (6-mer frequency, TF over GST control); in assay [10], 1.35 fold enrichment (6-mer frequency, TF over GST control); in assay [11], 1.35 fold enrichment (6-mer frequency, TF over GST control); in assay [12] it was 1.26 fold enrichment (6-mer frequency, TF over GST control). Further, the binding signal was 1.42 fold enrichment (6-mer frequency, TF over GST control) in [13]; 1.33 fold enrichment (6-mer frequency, TF over GST control) in [14]; 1.41 fold enrichment (6-mer frequency, TF over GST control) in assay [15]; 1.43 fold enrichment (6-mer frequency, TF over GST control) in assay [16]; 1.35 fold enrichment (6-mer frequency, TF over GST control) in assay [17]; 1.29 fold enrichment (6-mer frequency, TF over GST control) in assay [18].

(Values after paper PMC7862700, “An all-to-all approach to the identification of sequence-specific readers for epigenetic DNA modifications on cytosine”.)
